Data as given in the supplement of paper PMC6555819.

Key:
Assay in all cases: PBM binding z-score (relative to random genomic background probes); higher = stronger binding; sequences stand for … in GC…GCGATTGACAGCGTAGAATGAAGG
[1] = tested on: PPARg:RXRa IVT, anti-PPARg (NR concentration 270 nM, RXRa partner concentration 90 nM)
Procedure, shortened: (§1)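 Binding z-scores were set against random background probes. The data came from custom Agilent 4×180K protein-binding microarrays carrying double-stranded probes with 34-nt variable regions, incubated 1 h with ligand-free nuclear receptor dimers. Partner-specific antibodies detected binding, and scanned fluorescence was regression-normalized.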

[2] = tested on: PPARg DBDmut:RXRa IVT, anti-PPARg (DBD mutation: PPARg1 K132A/R137A, NR concentration 270 nM, RXRa partner concentration 90 nM)
Procedure, shortened: as §1

[3] = tested on: PPARg DBDmut IVT, anti-PPARg (DBD mutation: PPARg1 K132A/R137A, NR concentration 270 nM)
Procedure, shortened: as §1

[4] = tested on: PPARg homodimer (NR concentration 180 nM)
Procedure, shortened: as §1

[5] = tested on: PXR:RXRa (NR concentration 270 nM, RXRa partner concentration 90 nM)
Procedure, shortened: as §1

[6] = tested on: PXR homodimer (NR concentration 270 nM)
Procedure, shortened: as §1

[7] = tested on: RARa:RXR (NR concentration 270 nM, RXRa partner concentration 90 nM)
Procedure, shortened: as §1

[8] = tested on: RARa homodimer (NR concentration 270 nM)
Procedure, shortened: as §1

[9] = tested on: RARb:RXRa (NR concentration 270 nM, RXRa partner concentration 90 nM)
Procedure, shortened: as §1

[10] = tested on: RARb homodimer (NR concentration 270 nM)
Procedure, shortened: as §1

[11] = tested on: RARg:RXRa (NR concentration 270 nM, RXRa partner concentration 90 nM)
Procedure, shortened: as §1

[12] = tested on: RARg homodimer (NR concentration 270 nM)
Procedure, shortened: as §1

[13] = tested on: RXRa DBDmut IVT, anti-RXR (DBD mutation: RXRa K156A/R161A, NR concentration 90 nM)
Procedure, shortened: as §1

[14] = tested on: RXRa homodimer (NR concentration 180 nM)
Procedure, shortened: as §1

[15] = tested on: THRa:RXRa (NR concentration 90 nM, RXRa partner concentration 90 nM)
Procedure, shortened: as §1

[16] = tested on: THRa homodimer (NR concentration 90 nM)
Procedure, shortened: as §1

[17] = tested on: VDR homodimer (NR concentration 270 nM)
Procedure, shortened: as §1

Sequence	PBM binding z-score [1]	PBM binding z-score [2]	PBM binding z-score [3]	PBM binding z-score [4]	PBM binding z-score [5]	PBM binding z-score [6]	PBM binding z-score [7]	PBM binding z-score [8]	PBM binding z-score [9]	PBM binding z-score [10]	PBM binding z-score [11]	PBM binding z-score [12]	PBM binding z-score [13]	PBM binding z-score [14]	PBM binding z-score [15]	PBM binding z-score [16]	PBM binding z-score [17]
ACGCGGAGGACAAAGGTCAGAGCTACGCCAGTGA	3.08	-0.183	-0.911	2.67	3.88	0.273	5.05	0.759	4.48	4.11	6.23	5.34	0.687	5.4	3.38	0.463	0.908
CCTAGTTGGTCAAGGTCACATACGCTATAGGTAC	3.3	1.13	1	3.03	4.1	2.39	4.46	2.55	3.95	4.15	4.18	4.37	2.21	3.89	3.96	3.88	3.56
CCTGCTAGGTCATGGTCAGCGAATCTACAGTATG	3.76	-0.0271	-0.639	2	1.18	-0.875	2.26	-0.334	4.09	3.29	4.05	4.93	1.92	3.09	2.9	1.16	0.226
TTGCCAAGGTGAAAGGTCGTTGATGCACGCCTTG	4.55	-0.0211	-0.745	1.54	4	-0.137	5.68	-0.379	3.06	2.56	4.33	2.25	0.468	5.91	3.3	0.784	1.34
CAAACTAGTTCAAGAGGTCAAAGTCCGCTTCCCG	2.96	-0.123	0.442	5.22	5.97	5.56	6.53	2.22	4.52	4.85	6.53	5.81	3.18	7.43	3.77	1.92	4.98
CCTACTGGTCCAAGGTCATTGATCAGTCAAAGCA	1.68	-0.223	-0.605	3.61	4.18	2.61	4.13	1.23	3.33	3.76	3.84	3.4	2	3.96	3.59	3.48	3.1
TAGCCTAGGTCACATCGGGCCAGTATACGCTATA	3.51	0.246	-0.263	0.979	2.26	-0.395	2.25	-0.254	3.84	2.63	4.02	4.72	0.602	3.09	4.5	1.15	0.412
GCATATAGGTAATACAAGGTCAAAGTCCGATTGT	4.1	0.883	0.92	1.97	4.93	2.12	4.47	1.17	2.92	3.79	3.39	2.81	1.43	3.97	–	3.05	2.68
CCTTACGGGTCAAGGTTATAGCCCGGGTGGTACG	3.44	-0.234	-0.862	1.69	3.43	0.303	4.46	0.676	4.33	3.8	5.05	5.24	-0.0321	5.76	3.1	0.694	1.24
CGTCCGAGGTCAAGGTCAGTGAAAGAGACTCGAA	5.07	0.688	-0.148	4.23	5.51	1.87	6.15	1.57	5.71	5.16	–	7.79	4.19	–	4.37	3.97	4.69
ATATGTAGGATAGCTGGGGTCATTCAGACTAGGC	2.82	0.891	1.52	5.47	5.76	2.24	5.49	1.21	2.54	3.16	3.3	2.31	1.61	4.92	4.2	3.17	5.01
CGTCCAAGGTCATATGAGGTCAGTGAAGACAGAT	3.84	0.668	0.114	4.65	7.23	9.26	6.07	2.7	5.34	5.47	6.88	7.55	4.62	7.07	–	4.58	6.28
TCGCCTAGGTCATGGGCCAGTATACCACGCGAAC	2.65	0.306	-0.587	1.21	1.7	-0.2	2.97	-0.243	3.97	3.12	4.24	4.78	1.21	3.7	3.15	1.58	0.535
GCTGCTAGTTCAACTGATGGTCAGCTAAAGCTCG	-0.512	-0.37	-1.33	-0.347	0.398	-0.4	0.418	-1.04	1.62	1.21	1.93	1.07	1.97	–	0.297	-0.498	0.327
GGAACGAGGTCAAGTTGATAGCAGAGTTTGATGG	6.52	2.59	0.598	3.81	5.86	2.91	5.81	2.1	–	4.59	6.84	7.08	4.6	7.65	4.27	2.78	5.11
AATACGGGGTCACTAGGCCAGAGTAGGTACGAAT	7.02	1.49	1.57	2.6	5.78	1.06	6.3	1.34	5.12	4.41	7.06	6.82	4.12	–	4.25	2.25	4.82
TAGCCTAGGGCATTCAGGGGCCAGTATAGAAAGC	0.75	-0.631	-1.01	-0.114	-0.0151	-0.113	0.405	-0.803	1.42	1.35	1.99	1.1	-0.766	0.0553	1.2	-0.586	-0.169

Sequence	PBM binding z-score [1]	PBM binding z-score [2]	PBM binding z-score [3]	PBM binding z-score [4]	PBM binding z-score [5]	PBM binding z-score [6]	PBM binding z-score [7]	PBM binding z-score [8]	PBM binding z-score [9]	PBM binding z-score [10]	PBM binding z-score [11]	PBM binding z-score [12]	PBM binding z-score [13]	PBM binding z-score [14]	PBM binding z-score [15]	PBM binding z-score [16]	PBM binding z-score [17]
TAGCCTAGTTCATGCGGGCCAGTATAGTGTCGGC	0.949	-0.253	-0.528	-0.545	0.59	0.113	-0.185	-0.774	1.05	0.519	–	0.586	1.71	0.0808	–	-0.684	1.56
ATATGTAGTTTATCGGGTCATTCAGTTTGCGCAT	3.77	1.29	1.84	1.72	3.46	7.31	3.03	1.18	2.26	2.91	2.41	1.85	2.32	2.61	3.42	3.09	4.13
TAGCCTAGGTCATTCAGGGGCAAGTATAGAAAGC	3.07	0.118	0.778	1.7	5.54	0.783	3.46	0.682	3.81	3.46	–	4.44	2.38	3.47	–	0.948	2.65
AATACAGGGTCATCTTAGGCCAGAGTACGCACAG	3.86	1.51	0.721	2.17	5.05	1	4.73	0.742	4.22	3.87	5.61	5.2	3.85	6.42	–	2.11	3.76
TATTCAGGGTCAAAGGCCAGAGTACGAATGTCGA	5.28	4.08	6.08	3.43	4.67	0.543	6.17	1.17	4.83	3.61	6.24	5.27	3.3	7.75	3.83	1.25	3.62
CCTTACGGGTCCCTCCAGGTTATAGCATCGGAGT	-0.601	-1.12	-1.29	0.547	0.139	-0.00641	0.181	-0.487	0.0941	0.0845	0.0762	0.0141	-1.22	0.2	3.05	0.1	0.267
GCTGCTAGGTCAACTGATGGTCACCTAAAGCTCG	4.59	-0.0462	-0.599	1.66	2.06	-0.358	3.26	0.182	4.24	3.93	5.53	5.1	1.29	3.52	3.38	1.69	0.0494
CGTCCAAAGTCAAAGGTCAGTGAAGAGATGACGG	2.41	0.349	0.905	3.27	3.97	0.811	5.61	1.11	4.53	4.29	4.93	5	0.813	5.96	2.81	0.117	0.98
CGAACTAGGTCATCCAGGACCGTGAATACATTGA	8.09	1.32	0.732	1.83	1.34	-0.0905	1.84	0.294	3.6	2.57	3.95	4.72	2.15	2.82	3.12	0.969	0.996
AGTCAAACTTCAGGACGAGGTAACGTAAAGCACG	0.278	0.625	0.0207	0.24	-0.409	-0.112	0.165	0.202	0.545	0.304	0.505	0.586	-0.343	0.511	2.44	1.77	-0.0917
CCTAGTTGGTCAAGGTCACACCCGCTATAGGTAC	3.67	0.989	0.599	3.09	3.95	2.06	4.02	1.87	4.12	4.39	4.26	4.56	1.78	4.2	3.94	4.24	3.57
TAGCCTAGTTCATTCAGGGGCCAGTATAGAAAGC	1.45	-0.019	0.583	0.283	1.29	0.885	0.991	-0.411	1.72	1.64	3.6	1.34	2.96	0.328	1.68	-0.0964	2.71
ACTCGGATGACAAAGGTCAGAGCTACGCCAGTGA	2.58	0.403	0.346	3.31	3.68	0.135	4.51	1.18	4.12	3.9	4.9	4.66	0.624	4.83	2.54	0.0278	1.1
TTACCAAGGTCAAGGTCGTTGATCCCTCTGTAGA	5.09	1.64	0.631	4.12	5.31	2.27	5.57	1.71	–	4.86	6.48	6.91	3.27	6.84	4.38	3.6	4.9
GATACAGGGTCAAGGTCAGAGTACGCGTATTGAT	5.18	1.47	0.678	2.96	5.08	1.84	5.53	2.12	5.11	5.14	6.26	6.78	2.78	6.63	4.45	3.55	4.39
TAGCCGAGGTCATTCAGGGGCCAGTATAGAAAGC	3.9	1.06	1.57	4.27	5.92	2.27	6.51	0.64	5.27	4.49	–	6	4.38	6.55	4.56	2.38	5.34
